These results are taken from PubChem BioAssay (NCI).

This is part of a sample that, as a whole, favours compounds with a hit. Of some 83,000 tested, about 20% had one in any assay.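 Assay: single dose, 48 h. Readout: percent growth (0 = no net growth; negative = cell death). Active: <10.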 Values without a mark were called inactive. Calls of active or inactive are those of the source.

Some test systems named below: SK-MEL-2 melanoma; EKVX NSCLC; SN12C renal; UO-31 renal; TK-10 renal; ACHN renal; CAKI-1 renal; A498 renal; CCRF-CEM leukemia; MOLT-4 leukemia; SR leukemia; RPMI-8226 leukemia; OVCAR-8 ovarian; OVCAR-5 ovarian; OVCAR-4 ovarian; SK-OV-3 ovarian; IGROV1 ovarian; OVCAR-3 ovarian; HS 578T breast; NCI/ADR-RES ovarian.
Test in all cases: NCI-60 one-dose screen, 48 h (100 = growth as untreated, 0 = no growth, -100 = all killed)
Conditions in all cases: 10 µM unless noted

Turning to `COc1cc2c(cc1-c1c(C)noc1C)ncc1nc(C3CCC(F)(F)CC3)n([C@H](C)COC(F)F)c12`, the growth is 65.7% with SK-MEL-2 melanoma; 48.1% in the experiment with EKVX NSCLC; 51% in the experiment on SN12C renal; 25.3% with UO-31 renal; 27.1% in the experiment with TK-10 renal; 37.5% with ACHN renal. Also, the growth in the experiment on CAKI-1 renal is 35.4%; with A498 renal, -22.8% (active); in the experiment with CCRF-CEM leukemia it was 50.3%; with MOLT-4 leukemia, 48.9%; in the experiment with SR leukemia, 22.7%; in the experiment with RPMI-8226 leukemia, 18.5%. Also, the growth with OVCAR-8 ovarian is 44.3%; in the experiment on OVCAR-5 ovarian, 82.5%; with OVCAR-4 ovarian, 48.1%; in the experiment on SK-OV-3 ovarian, 10.5%; in the experiment on IGROV1 ovarian, 40.6%; with OVCAR-3 ovarian it was 39.6%. For the same compound, the growth in the experiment with HS 578T breast was 13.9%; in the experiment on NCI/ADR-RES ovarian, 40.1%.

With `COCCNc1ccc2c3c(cccc13)C(=O)N(CCN(C)C)C2=O`, the growth in the experiment with SK-MEL-2 melanoma is -12.6% (active); with EKVX NSCLC it was 22.5%; in the experiment with SN12C renal it was 24.7%; in the experiment on UO-31 renal it was 10.6%; in the experiment with TK-10 renal, 20.5%; with ACHN renal, 11.9%. For the same compound, the growth in the experiment on CAKI-1 renal is -21.4% (active); with A498 renal, 26.5%; in the experiment with CCRF-CEM leukemia, 8.36% (active); in the experiment with MOLT-4 leukemia, -6.43% (active); in the experiment with SR leukemia it was -40.1% (active); in the experiment with RPMI-8226 leukemia it was -0.282% (active). Besides, the growth was 22.3% in the experiment on OVCAR-8 ovarian; 30.5% with OVCAR-5 ovarian; 31.6% with OVCAR-4 ovarian; 22.9% in the experiment on SK-OV-3 ovarian; 18.1% in the experiment with IGROV1 ovarian; 17.9% in the experiment on OVCAR-3 ovarian. Moreover, the growth in the experiment on HS 578T breast was 50.8%; in the experiment with NCI/ADR-RES ovarian it was 31.4%.

On to `COc1cc2c(cc1-c1c(C)noc1C)ncc1nc(C3CCCCC3)n([C@H](C)COC(F)F)c12`, for which the growth in the experiment with SK-MEL-2 melanoma was 69%; in the experiment with EKVX NSCLC, 44.3%; with SN12C renal it was 58.4%; in the experiment on UO-31 renal, 13.6%; in the experiment with TK-10 renal it was 33.2%; with ACHN renal it was 33.1%. The growth was 29.2% with CAKI-1 renal; -13.1% (active) in the experiment with A498 renal; 44.9% in the experiment with CCRF-CEM leukemia; 47.6% with MOLT-4 leukemia; 17.9% in the experiment with SR leukemia; 18.9% in the experiment with RPMI-8226 leukemia. Further, the growth was 42% with OVCAR-8 ovarian; 75.1% in the experiment with OVCAR-5 ovarian; 44.8% with OVCAR-4 ovarian; 12.5% in the experiment on SK-OV-3 ovarian; 37.8% with IGROV1 ovarian; 37.3% in the experiment on OVCAR-3 ovarian. The growth in the experiment on HS 578T breast was 18.9%; in the experiment with NCI/ADR-RES ovarian, 38.2%.

In the case of `COc1cc2nc(N3CCCC3)nc(Nc3ccccc3)c2cc1OC`, the growth in the experiment with SK-MEL-2 melanoma was -52.5% (active); in the experiment with EKVX NSCLC it was 28.3%; with SN12C renal, -53.5% (active); in the experiment with UO-31 renal, -53.5% (active); with TK-10 renal, 16.5%; in the experiment with ACHN renal, -11.2% (active). Moreover, the growth in the experiment with CAKI-1 renal was -19% (active); with A498 renal, 40.6%; in the experiment on CCRF-CEM leukemia, -11.4% (active); in the experiment on MOLT-4 leukemia, -24.7% (active); in the experiment with RPMI-8226 leukemia, -19.8% (active); in the experiment with OVCAR-8 ovarian, -30.1% (active). Moreover, the growth is -40.5% (active) with OVCAR-5 ovarian; 25.1% with OVCAR-4 ovarian; 48.5% in the experiment with SK-OV-3 ovarian; 23.3% in the experiment on IGROV1 ovarian; -70.4% (active) with OVCAR-3 ovarian; -24.2% (active) with HS 578T breast. Moreover, the growth in the experiment on NCI/ADR-RES ovarian is 18.4%.

As to `C=CC(=O)Nc1cccc(-c2nc(SC)nc(NCc3ccccc3)c2C#N)c1`, the growth was 60.8% in the experiment on SK-MEL-2 melanoma; 44% with EKVX NSCLC; 42.1% with SN12C renal; 31.1% in the experiment on UO-31 renal; 69.1% in the experiment with TK-10 renal; 50.6% in the experiment with ACHN renal. In addition, the growth in the experiment on CAKI-1 renal was 40.5%; in the experiment with A498 renal, -1.24% (active); in the experiment on CCRF-CEM leukemia it was 60.3%; in the experiment on MOLT-4 leukemia, 49.1%; with RPMI-8226 leukemia, 38.5%; with OVCAR-8 ovarian it was 39.8%. Further, the growth in the experiment with OVCAR-5 ovarian is 85.4%; in the experiment on OVCAR-4 ovarian it was 48.5%; in the experiment on SK-OV-3 ovarian, 72.2%; with IGROV1 ovarian, 57.3%; in the experiment on OVCAR-3 ovarian, 48.4%; with HS 578T breast, 51.8%. In the experiment on NCI/ADR-RES ovarian, the growth was 48.3%.

With `O=C1c2ccccc2C(=O)c2c(N=Nc3[nH]c(=S)[nH]c3O)cccc21`, the growth in the experiment with SK-MEL-2 melanoma is 24.4%; in the experiment on EKVX NSCLC, 41.6%; with SN12C renal, 35.3%; in the experiment on UO-31 renal, 26.9%; in the experiment with TK-10 renal it was 54.1%; in the experiment with ACHN renal, 41.4%. The growth is 20.6% in the experiment on CAKI-1 renal; -6.1% (active) in the experiment on A498 renal; 14.1% in the experiment with CCRF-CEM leukemia; 16% in the experiment on MOLT-4 leukemia; -2.62% (active) with RPMI-8226 leukemia; 30.3% in the experiment on OVCAR-8 ovarian. For the same compound, the growth with OVCAR-5 ovarian is 49.8%; in the experiment with OVCAR-4 ovarian it was 58.9%; in the experiment on SK-OV-3 ovarian, 30.6%; in the experiment on IGROV1 ovarian, 27%; with OVCAR-3 ovarian, 1.75% (active); in the experiment with HS 578T breast it was 5.86% (active). Also, the growth with NCI/ADR-RES ovarian was 50%.

Consider `N#Cc1c(-c2ccc(Cl)cc2)nc(N=Nc2c(O)[nH]c3ccc(Cl)cc23)nc1N1CCOCC1`, for which the growth in the experiment on SK-MEL-2 melanoma is 98.1%; in the experiment with EKVX NSCLC it was 86.1%; in the experiment with SN12C renal, 97%; in the experiment with UO-31 renal, 67.5%; with TK-10 renal, 120%; in the experiment with ACHN renal, 94.6%. Further, the growth in the experiment on CAKI-1 renal is 85.2%; in the experiment on A498 renal, 73.2%; in the experiment with CCRF-CEM leukemia it was 111%; in the experiment on MOLT-4 leukemia, 110%; in the experiment with RPMI-8226 leukemia it was 119%; with OVCAR-8 ovarian it was 100%. In addition, the growth is 98.9% in the experiment on OVCAR-5 ovarian; 99.8% in the experiment with OVCAR-4 ovarian; 96.1% in the experiment on SK-OV-3 ovarian; 92.5% in the experiment on IGROV1 ovarian; 115% in the experiment with OVCAR-3 ovarian; 94% in the experiment on HS 578T breast. Also, in the experiment on NCI/ADR-RES ovarian, the growth is 88.3%.
